From PubChem BioAssay (NCI)
Compounds without any hit were thinned out: in the full panel of roughly 83,000, 20% have a hit.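 The test compound was applied at a single concentration to cells in 96-well plates for 48 hours, and percent growth was recorded.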 A number with no mark means an inactive call. Active and inactive are the calls of the source. The calls were made as follows: active = growth percent below 10; inactive = the rest.

What was measured:
Assay in all cases: NCI-60 one-dose screen, 48 h (100 = growth as untreated, 0 = no growth, -100 = all killed)
[1] = system: SR leukemia; settings: 10 µM unless noted
[2] = system: RPMI-8226 leukemia; settings: 10 µM unless noted
[3] = system: OVCAR-8 ovarian; settings: 10 µM unless noted
[4] = system: OVCAR-5 ovarian; settings: 10 µM unless noted
[5] = system: OVCAR-4 ovarian; settings: 10 µM unless noted
[6] = system: SK-OV-3 ovarian; settings: 10 µM unless noted
[7] = system: IGROV1 ovarian; settings: 10 µM unless noted
[8] = system: OVCAR-3 ovarian; settings: 10 µM unless noted
[9] = system: NCI/ADR-RES ovarian; settings: 10 µM unless noted
[10] = system: T-47D breast; settings: 10 µM unless noted
[11] = system: BT-549 breast; settings: 10 µM unless noted
[12] = system: MDA-MB-435 melanoma; settings: 10 µM unless noted
[13] = system: SW-620 colon; settings: 10 µM unless noted
[14] = system: MCF7 breast; settings: 10 µM unless noted
[15] = system: HCT-116 colon; settings: 10 µM unless noted
[16] = system: HCC-2998 colon; settings: 10 µM
[17] = system: KM12 colon; settings: 10 µM unless noted

SMILES	growth [1]	growth [2]	growth [3]	growth [4]	growth [5]	growth [6]	growth [7]	growth [8]	growth [9]	growth [10]	growth [11]	growth [12]	growth [13]	growth [14]	growth [15]	growth [16]	growth [17]
Nc1ncnc2c1c(-c1cccc(OCc3ccccc3)c1)cn2C1CC(CN2CCC2)C1 (configuration not stated)	-17.7% (active)	-24% (active)	34.9%	36%	57.4%	40.2%	22.4%	58.8%	35.4%	-38.2% (active)	33%	-43.6% (active)	3.94% (active)	-22% (active)	9.54% (active)	17%	6.66% (active)
O=C(O)c1ccc(Nc2ncc3c(n2)-c2ccc(Cl)cc2C(c2c(F)cccc2F)=NC3)cc1	24.2%	47.7%	43%	59.3%	79.6%	59.7%	41.8%	64.5%	55.4%	47.5%	57.1%	70.7%	35.4%	49.3%	43.6%	78.5%	28.3%
Cc1sc2c(c1C)c(=O)nc1c(-c3nc(-c4ccccc4)cs3)n[nH]n12	90.5%	93.8%	99.8%	109%	106%	89.6%	96.9%	96.4%	96.1%	83.9%	110%	107%	97.3%	91.2%	100%	101%	99.4%
C=CC(=O)N1CCC(Oc2cc3c(Nc4ccc(Cl)c(Cl)c4F)ncnc3cc2OC)CC1	-20.2% (active)	35%	18.4%	25.3%	39%	-37.4% (active)	-44.8% (active)	19.4%	-16.8% (active)	-4.87% (active)	8.14% (active)	-34.7% (active)	32.8%	26.8%	21.8%	67.1%	30.6%
Cc1nc2ccc(-n3ncc(C(=O)c4cc5ccccc5[nH]4)c3N)cc2[nH]1	14.6%	45.2%	41.9%	65.9%	71.1%	49.6%	37.2%	63.2%	66%	34.9%	54%	62.8%	43.7%	44.2%	27.1%	68.8%	17.3%
Cn1cnc2c(F)c(Nc3ccc(Br)cc3Cl)c(C(=O)NOCCO)cc21	75%	69.9%	66.4%	7.92% (active)	65.5%	51.5%	25.3%	106%	68.6%	70%	78.5%	33.3%	24.2%	96%	17.6%	-10.2% (active)	28.6%
Cn1cc(-c2cnn3c(N)c(Br)c([C@@H]4CCCNC4)nc23)cn1	4.1% (active)	24.3%	50.8%	56.9%	61.2%	38.1%	36.9%	59.8%	51.5%	59.8%	52.1%	39.1%	63.8%	31.5%	35.8%	53.7%	18.4%
Cc1cc(C(=O)NOCCO)c(Nc2ccc(I)cc2F)n(C)c1=O	71.3%	78.8%	67.9%	20.3%	71.3%	57.3%	28%	106%	76.2%	103%	85.7%	35.4%	24.8%	94.7%	15.2%	-16.6% (active)	28.4%
CCn1c(-c2nonc2N)nc2c(C#CC(C)(C)O)ncc(OC[C@H]3CCCNC3)c21	29.3%	91.7%	70.6%	108%	68.5%	15%	23.9%	41.3%	95.6%	66.7%	49.6%	75.3%	46.1%	15.6%	44.5%	81.4%	35.9%
Cc1nc(Nc2n[nH]c3c2CN(C(=O)N[C@H](CN(C)C)c2ccccc2)C3(C)C)c2sccc2n1	-12.1% (active)	-35.2% (active)	-26.3% (active)	-2.55% (active)	-12% (active)	-26.8% (active)	-17.9% (active)	8.31% (active)	40.3%	-25.2% (active)	-42.5% (active)	-66.2% (active)	1.22% (active)	-3.74% (active)	-9.97% (active)	-55.1% (active)	-12.7% (active)
Cn1ccnc1C(=O)/C=C/c1ccc(CC(=O)Nc2ccc(Br)cc2)cc1	3.22% (active)	8.13% (active)	3.98% (active)	21.8%	43.2%	54.6%	11.3%	11.1%	16.3%	4.43% (active)	12.1%	45.6%	4.81% (active)	12%	12%	15.3%	4.87% (active)
CO[C@@H](C(=O)N1Cc2[nH]nc(NC(=O)c3ccc(N4CCN(C)CC4)cc3)c2C1)c1ccccc1	-1.07% (active)	44%	5.58% (active)	4.9% (active)	9.35% (active)	7.44% (active)	-16.1% (active)	40.6%	81.7%	-16.3% (active)	-10.8% (active)	19.5%	21.5%	17.7%	-35.7% (active)	26.4%	-28.7% (active)
COc1cc(OC)c(/C=C/S(=O)(=O)Cc2ccc(OC)c(NCC(=O)O)c2)c(OC)c1	10.7%	25.6%	15.4%	49.1%	60.1%	15.8%	22.6%	35.9%	9.1% (active)	52.7%	6.04% (active)	-30.5% (active)	24.5%	13.1%	6.42% (active)	5.81% (active)	5.06% (active)
COc1cccc(NC(=O)Nc2ccc(Nc3ncnc4sc5c(c34)CCN(C(=O)CCl)C5)cc2)c1	77.8%	93.3%	84.4%	103%	126%	93.8%	82.6%	104%	102%	86.6%	99.1%	109%	102%	87.3%	93.5%	115%	98.1%
Cc1ncc(-c2ccnc(Nc3ccc(S(C)(=O)=O)cc3)n2)n1C(C)C	-18.3% (active)	-0.427% (active)	6.22% (active)	-0.123% (active)	3.33% (active)	11.6%	-10.8% (active)	8.42% (active)	1.79% (active)	-12.3% (active)	-11.4% (active)	-45.2% (active)	0.356% (active)	2.6% (active)	-0.0408% (active)	-15.6% (active)	-68.7% (active)
CCc1cc2c(cc1N1CCC(N3CCOCC3)CC1)C(C)(C)c1[nH]c3cc(C#N)ccc3c1C2=O	-3.84% (active)	15.7%	-11.3% (active)	-8.72% (active)	-50.9% (active)	-22.5% (active)	-41.6% (active)	4.44% (active)	-1.18% (active)	-26.7% (active)	-19.3% (active)	5.08% (active)	2.54% (active)	13.8%	-7.97% (active)	5.22% (active)	4.1% (active)
